# Compound activity: PubChem, National Center for Advancing Translational Sciences (NCATS)
# Marburg entry inh – qHTS for inhibitors of binding or entry into cells for Marburg Virus. Marburg virus pseudotyped entry inhibition, cell reporter. Potency, µM (titrated, usually from 37.8 µM), for the others: top-dose activity change, negative = inhibition, most hits filed as inhibitors. 300,000 compounds, 1.8% hits; calls by dose curve; tested in HEK293 cells
# Vaccinia Venus – qHTS for Stage-Specific Inhibitors of Vaccinia Orthopoxvirus: Venus Reporter Primary qHTS. Vaccinia virus Venus reporter expression, fluorescence. Potency, µM (titrated, usually from 36.5 µM), without a hit: at the top dose activity change, negative = inhibition, usual class: inhibitors. 330,000 compounds, 0.46% hits. AID 720580, 2013; calls by dose curve; tested in A549 cells; also: nearly all actives have a fitted effect of over 30% in size
# HCV inh – qHTS Assay for Inhibitors of Hepatitis C Virus (HCV); Huh7.5.1 HCVcc-Cre infection, luciferase reporter, 44 h; 340,000 compounds, 3.4% hits; Potency, µM (top dose mostly 41.8 µM), inactives show top-dose activity change, negative = inhibition, usual class: inhibitors; AID 651820, 2012; active = well fitted inhibition curve with a large enough effect; inconclusive = small, poorly fitted or top-dose-only effect, or another doubt; inactive = no such curve, though single readings can be large or run the other way
#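 Infectious HCVcc-Cre (~0.5 moi) was added to cells just after compound, with cells seeded 4 h earlier at 1,000 per well. Luciferase activity after 44 h culture reported infection; substrate was incubated 15 min at room temperature before reading.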
# Lassa entry inh – qHTS for Inhibitors of binding or entry into cells for Lassa Virus; Potency, µM (doses to about 37.9 µM), without a hit: at the highest dose activity change, negative = inhibition, hits mostly inhibitors; 300,000 compounds, 1.2% hits; Lassa virus pseudotype entry inhibition, cell reporter; calls by dose curve; tested in HEK293 cells; also: nearly all actives have a fitted effect of over 50% in size
# Vaccinia mCherry – qHTS for Stage-Specific Inhibitors of Vaccinia Orthopoxvirus: mCherry Reporter Primary qHTS | Vaccinia virus mCherry reporter infection, fluorescence | Potency, µM (titrated, usually from 36.5 µM), for inactives: at the highest dose activity change, negative = inhibition, actives largely listed as inhibitors | 310,000 compounds, 0.63% hits | AID 720579, 2013; calls by dose curve; tested in A549 cells; also: nearly all actives have a fitted effect of over 35% in size
# * hit, by the source's call; i = inactive; ? = inconclusive; · = no result given; [ ] = dose if it differs, or a comment. An excerpt weighted towards active compounds, which were near 4.6% of everything screened. % is scaled to controls: 0 for no effect and ±100 for the full control effect; potency is read from the fitted curve at half-maximal effect.
SMILES,Marburg entry inh,Vaccinia Venus,HCV inh,Lassa entry inh,Vaccinia mCherry
O=C(CC(=O)c1ccccc1)Nc1ccc2c(c1)OCCO2,?,-1.3%,-12.8%,8.91µM*,·
CCOC(=O)OC[C@H]1O[C@H](c2ccc(C(C)=O)cc2)C=C[C@@H]1Oc1ccc(-c2ccccc2)cc1,2.8%[14.2 µM],·,·,·,·
O=c1cc2c(nn1Cc1cccc([N+](=O)[O-])c1)-c1ccccc1CC2,·,·,12.6µM*,·,·
Cc1cc(-n2c(C)cc(C(=O)CSc3nnnn3-c3ccccc3)c2C)no1,-20.6%,-8.9%,8.91µM*,?,-17.1%
COc1ccc(/C=N/NC(=O)c2sc(C)nc2C)cc1,-12.2%[46.1 µM],-21.2%,-11.9%,?,-27.1%
O=C(O)c1ccc(-n2ncc(Cl)c(Cl)c2=O)cc1,·,-14.0%,·,·,-0.3%
CCN(CC)S(=O)(=O)c1ccc(C(=O)C(C#N)c2ccccn2)cc1 (configuration not stated),1.5%,4.0%,10µM*,-5.0%,-6.5%
N#Cc1ccc(/C=C2\C=Cc3ccccc32)cc1,·,-13.4%,·,·,20.1%
CN1c2ccccc2C(C)(C)C12C=Cc1cc(O)ccc1O2 (configuration not stated),?,62.5%,5.62µM*,14.6µM*,i
CCCCNc1c(-c2ccc(OC)c(SC(C)CC)c2)nc2ccc(C)cn12 (configuration not stated),·,-15.6%,?,·,?
NS(=O)(=O)c1cccc(NC(=O)c2cncc(Br)c2)c1,·,·,7.7%,·,·
COc1cccc(/C=N/Nc2nc3ccccc3n3cnnc23)c1O,8.91µM*,?,?,?,4.47µM*
CCOC(=O)C(C)Sc1nc2c(cnn2-c2ccc(C)cc2)c(=O)[nH]1 (configuration not stated),?,-29.0%,11.2µM*,-14.3%,?
COc1ccc(NCc2nc3ccccc3n2CCOc2ccc(C)cc2)cc1,?,?,8.91µM*,?,-26.3%
O=C1C(=O)c2ccccc2-c2ccccc21,·,4.47µM*,2.82µM*,·,2.82µM*
COc1cc2c(cc1OC)C(COc1ccccc1OC)N(C(=O)c1ccccc1OC)CC2 (configuration not stated),·,3.2%,·,-3.1%[46.1 µM],-1.8%
CC(C)OCc1cc(CN2CCN(c3cccc(C(F)(F)F)c3)CC2)c(O)c2ncccc12,?,-27.1%[7.34 µM],·,?,3.98µM*
Cc1cc2oc(=O)cc(CN3CCCCC3)c2cc1C(C)C,?,2.4%,?,-9.7%,-6.6%
CCSc1nc(N2CCOCC2)c2c(c1C#N)CC(C)(C)N(C)C2,-25.3%[46.1 µM],-9.3%,-4.5%,-9.1%,·
Nc1nc(N)c2c(ccc3c2ccn3Cc2cccc([N+](=O)[O-])c2)n1,·,11.2µM*,·,·,0.355µM*
CCOC(=O)C1(c2ccccc2)CCN(CCC(=O)Nc2cccc(Br)c2)CC1,2.82µM*,?,11.2µM*,12.6µM*,?
CCCOc1ncnc2c1[nH]c1ccccc12,-11.6%,·,?,-16.7%,·
Cc1ccc(OCCn2cnc3c2c(=O)n(C)c(=O)n3C)cc1,-15.0%[46.1 µM],-14.9%,3.55µM*,-13.6%,i
COC1=C(OC)C(=O)c2ccccc2C1=O,?,-12.5%,·,20.6µM*,-16.4%
Cc1csc(NC(=O)CSc2nc3[nH]c(=O)cc(O)c3s2)n1,?,-21.0%,10µM*,?,-3.5%
SMILES,Marburg entry inh,Vaccinia Venus,HCV inh,Lassa entry inh,Vaccinia mCherry
O=[N+]([O-])c1ccc(N2CCCC2)cc1N1CCCC1,?,·,2.51µM*,?,·
O=c1c([N+](=O)[O-])c(N2CCOCC2)c2ccccc2n1Cc1ccccc1,-1.7%[46.1 µM],-13.3%,?,?,-22.4%
O=[N+]([O-])c1cc(S(=O)(=O)C(F)(F)F)ccc1Sc1nc2ccccc2s1,?,-8.6%,-18.6%,?,·
CS(=O)(=O)N(CC(=O)NCCSCc1ccccc1)c1cc(C(F)(F)F)ccc1Cl,?,-4.3%,·,-19.6%[46.1 µM],i
CSc1ccccc1C(=O)NCC1Cc2cccc(-c3ncccc3C)c2O1 (configuration not stated),·,-16.3%,·,·,i
CC(C)=CCN1C(=O)[C@]2(O[C@H](C)CC3=CCCC32)c2c(Br)cccc21 (some centres not stated),3.5%[14.2 µM],·,·,·,·
COc1cc([N+](=O)[O-])c2nc(C)ccc2c1[N+](=O)[O-],?,-21.2%,6.31µM*,-15.7%,-7.7%
CCOc1ccc(S(=O)(=O)N(C(=O)c2ccncc2)c2ccc3oc(C)c(C(=O)OC)c3c2)cc1,10µM*,-27.4%[7.34 µM],·,?,-25.0%[7.34 µM]
COc1ccc(Cl)cc1NC(=O)CSc1nccn1Cc1ccco1,·,-11.2%,·,-4.3%[46.1 µM],i
CCN(CC)c1ccc(C2C(C(=O)Nc3ccccc3C)=C(C)Nc3ncnn32)cc1 (configuration not stated),·,-9.7%,·,-8.2%[46.1 µM],-5.7%
COC1=C[C@H](C(=O)NCCOC(C)=O)[C@H](C)[C@@H](c2ccccc2)CC1=O,-38.6%[14.2 µM],·,·,·,·
Cn1c(SCC(=O)N/N=C/c2ccc([N+](=O)[O-])s2)nnc1-c1ccccc1,?,?,11.2µM*,?,28.2µM*
CCC(C)NCCOCCOc1ccc(Cl)c(C)c1C (configuration not stated),?,?,10µM*,?,-13.4%
O=C(NCc1ccco1)c1ccc2c(c1)C(=O)c1ccccc1-2,?,·,?,23.1µM*,·
O=C(NC1CCN(Cc2ccccc2)CC1)c1ccc(Cn2c(=S)[nH]c3ccc(N4CCOCC4)cc3c2=O)cc1,2.82µM*,-9.9%,?,?,-0.6%
CCC(C)NCCCOc1cc(Cl)ccc1Cl (configuration not stated),?,-21.3%,-20.7%,?,-22.9%
CCCSc1nc(N2CCOCC2)c2c(c1C#N)CCCC2,-28.1%,-15.5%,11.2µM*,-17.8%,-18.1%
O=C(Nc1cccc(C(F)(F)F)c1)N1CCC(c2nc(-c3ccc(F)cc3)no2)CC1,?,?,11.2µM*,22.7%[14.3 µM],?
COc1ccc(S(=O)(=O)N(CC(=O)Nc2cccc(C)c2)c2ccc(C)cc2)cc1OC,·,-2.0%,·,-14.9%[46.1 µM],-10.4%
N=c1c2c(-c3ccccc3)c(-c3ccccc3)n(Cc3ccco3)c2ncn1CCO,?,?,12.6µM*,?,-27.2%
CCOC(=O)c1noc2ncn(Cc3ccc([N+](=O)[O-])cc3)c(=O)c12,·,-6.6%,·,8.2%[46.1 µM],-21.1%
Cc1ccccc1Nc1c(-c2c(F)cccc2Cl)nc2ccc(Br)cn12,4.5%[46.1 µM],-20.6%,·,7.4%[46.1 µM],-24.5%
CN(C)CCNC(=O)c1coc(=O)c(Br)c1,-4.3%,5.2%,1.9%,4.1%,-10.7%
Oc1ccccc1-[n+]1c(-c2ccccc2)cc(-c2ccccc2)cc1-c1ccccc1,·,1.5%,·,·,-5.7%
